# Assay results: PubChem BioAssay
# Active and inactive are the calls of the source.
# Assays:
# [1] = optical density shifts of acrAB sulA E. coli – strain DRC41, OD650, 48 h, E. coli filamentation inducer project, primary screen (AID 1152); conditions: higher = more signal, called active from +8 up or from −8 down;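 further: E. coli MC1000 strain DRC41 lacking acrAB efflux pump and sulA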
# [2] = probe aLefty1 binding on compound microarray – biochemical, small-molecule microarray, 635/667 nm fluorescence, primary screen (AID 1153); conditions: higher = more signal;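 further: score merges spot fluorescence with signal-to-noise ratio from the scanned slide images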
# [3] = plasmodial surface anion channel blockers, osmotic lysis – cell-based, P. falciparum Indochina, OD700, 1 h, primary screen (AID 1154); conditions: P. falciparum Indochina infected RBC osmotic lysis, higher = more signal, called active from +8 up or from −8 down
# [4] = plasmodial surface anion channel blockers, osmotic lysis – cell-based, P. falciparum Indochina, OD700, 2 h, primary screen (AID 1155);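 further: lysis reports solute entry through the parasite surface anion channel PSAC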; conditions: P. falciparum Indochina infected erythrocytes, higher = more signal, called active from +8 up or from −8 down
# [5] = changes in parasitized red cell lysis, either direction – P. falciparum Indochina, OD700, 3 h, PSAC antagonist project, primary screen (AID 1156); conditions: P. falciparum-infected erythrocytes, osmotic lysis, higher = more signal, called active from +8 up or from −8 down
# [6] = plasmodial surface anion channel blockers, osmotic lysis – cell-based, P. falciparum Indochina, OD700, 18 h, primary screen (AID 1157); conditions: P. falciparum Indochina infected erythrocytes, osmotic lysis OD700, 18 h; higher = more signal, called active from +8 up or from −8 down
# [7] = S6 kinase pathway phospho-S6 level changes – cell-based, A549, cytoblot, luminescence, serum-stimulated, primary screen (AID 1158); conditions: 5 h, higher = more signal;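 further: serum-stimulated A549 lung adenocarcinoma cells; signal is phosphorylated S6 detected by cytoblot immunostaining with HRP secondary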
# [8] = molecular target: NADPH oxidase 2 (Homo sapiens) (UniProt P04839); assay: compounds shifting NOX2 Amplex Red fluorescence – cell-based, HEK293-NOX2, PMA-stimulated, NOX inhibitor project, primary screen (AID 1159); conditions: 45 min, higher = more signal, called active from +8 up or from −8 down; further: test concentration not given here
# [9] = molecular target: NADPH oxidase 4 (Homo sapiens) (UniProt Q9NPH5); assay: compounds shifting NOX4 Amplex Red fluorescence – cell-based, HEK293-NOX4, tetracycline-induced, NOX inhibitor project, primary screen (AID 1160); conditions: HEK293-NOX4, Amplex Red H2O2 fluorescence, 45 min; higher = more signal, called active from +8 up or from −8 down
# [10] = molecular target: NADPH oxidase 5 (Homo sapiens) (UniProt Q96PH1); assay: compounds shifting NOX5 Amplex Red fluorescence – cell-based, HEK293-NOX5, NOX inhibitor project, primary screen (AID 1161); conditions: HEK293-NOX5, ionomycin, 45 min, higher = more signal
# NADPH oxidase 5 (Homo sapiens), sequence (Q96PH1 whole entry, looked up): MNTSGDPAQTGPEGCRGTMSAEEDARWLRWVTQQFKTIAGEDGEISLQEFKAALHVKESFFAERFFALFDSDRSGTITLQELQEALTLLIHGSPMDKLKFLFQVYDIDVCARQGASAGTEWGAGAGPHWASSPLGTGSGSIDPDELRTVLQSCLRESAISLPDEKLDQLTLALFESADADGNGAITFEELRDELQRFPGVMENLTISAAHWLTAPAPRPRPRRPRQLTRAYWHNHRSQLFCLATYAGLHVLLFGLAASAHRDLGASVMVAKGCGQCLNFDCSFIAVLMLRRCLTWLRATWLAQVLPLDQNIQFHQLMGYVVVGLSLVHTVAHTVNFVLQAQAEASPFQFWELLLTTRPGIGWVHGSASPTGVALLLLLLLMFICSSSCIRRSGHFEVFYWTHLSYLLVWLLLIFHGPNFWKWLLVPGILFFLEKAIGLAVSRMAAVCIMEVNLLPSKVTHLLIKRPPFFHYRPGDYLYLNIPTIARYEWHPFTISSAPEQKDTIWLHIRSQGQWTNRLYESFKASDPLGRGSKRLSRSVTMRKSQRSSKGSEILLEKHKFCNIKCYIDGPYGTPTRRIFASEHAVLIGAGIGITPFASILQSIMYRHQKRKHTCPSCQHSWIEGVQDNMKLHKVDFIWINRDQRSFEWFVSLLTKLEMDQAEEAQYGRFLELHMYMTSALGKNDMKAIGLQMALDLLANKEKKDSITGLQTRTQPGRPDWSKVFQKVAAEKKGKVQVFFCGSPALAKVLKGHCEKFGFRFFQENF
# NADPH oxidase 2 (Homo sapiens), sequence (P04839 whole entry, looked up): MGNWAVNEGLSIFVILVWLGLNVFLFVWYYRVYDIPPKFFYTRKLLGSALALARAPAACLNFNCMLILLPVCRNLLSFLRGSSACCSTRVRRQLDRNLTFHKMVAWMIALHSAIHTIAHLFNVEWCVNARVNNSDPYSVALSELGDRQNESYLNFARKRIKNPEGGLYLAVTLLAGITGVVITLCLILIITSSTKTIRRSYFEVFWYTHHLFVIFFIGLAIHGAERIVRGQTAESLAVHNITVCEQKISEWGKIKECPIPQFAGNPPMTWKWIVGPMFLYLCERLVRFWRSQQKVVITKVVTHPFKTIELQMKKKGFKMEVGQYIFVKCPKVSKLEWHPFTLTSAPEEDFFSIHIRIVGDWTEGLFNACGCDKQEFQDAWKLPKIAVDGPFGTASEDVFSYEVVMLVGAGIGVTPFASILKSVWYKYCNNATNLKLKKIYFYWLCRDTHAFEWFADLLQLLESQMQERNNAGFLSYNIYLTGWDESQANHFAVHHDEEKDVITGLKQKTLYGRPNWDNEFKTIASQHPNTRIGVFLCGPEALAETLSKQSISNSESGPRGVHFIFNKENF
# NADPH oxidase 4 (Homo sapiens), sequence (Q9NPH5 whole entry, looked up): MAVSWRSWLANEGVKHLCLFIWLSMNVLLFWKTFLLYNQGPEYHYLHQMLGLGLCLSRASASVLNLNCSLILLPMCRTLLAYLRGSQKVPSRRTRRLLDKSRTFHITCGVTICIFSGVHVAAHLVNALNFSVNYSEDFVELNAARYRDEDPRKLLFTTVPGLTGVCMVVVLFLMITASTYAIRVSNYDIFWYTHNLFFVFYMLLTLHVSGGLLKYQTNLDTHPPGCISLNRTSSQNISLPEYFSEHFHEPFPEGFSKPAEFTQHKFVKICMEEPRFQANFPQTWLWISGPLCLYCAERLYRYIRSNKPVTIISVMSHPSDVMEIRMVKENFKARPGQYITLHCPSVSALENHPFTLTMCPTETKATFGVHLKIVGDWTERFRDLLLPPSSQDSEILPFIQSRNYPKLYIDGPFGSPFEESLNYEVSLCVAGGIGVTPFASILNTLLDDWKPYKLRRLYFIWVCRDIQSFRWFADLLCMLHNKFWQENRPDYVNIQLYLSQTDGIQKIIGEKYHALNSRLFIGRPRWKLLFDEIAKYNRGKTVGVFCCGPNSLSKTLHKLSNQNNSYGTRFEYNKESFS
Compound,z-score [1],composite z-score [2],z-score [3],z-score [4],z-score [5],z-score [6],z-score [7],z-score [8],z-score [9],z-score [10]
COc1ccc(CCNC(=O)[C@@]2(Sc3ccc(C)cc3)CC(=O)N(C(C)C)[C@@H]2c2ccc(CO)cc2I)cc1,-0.0322 (inactive),-0.104,5.56 (inactive),0.428 (inactive),0.445 (inactive),-0.135 (inactive),0.394,0.446 (inactive),-0.641 (inactive),1.22
CN(C)CCCCCCNC(=O)[C@H]1C[C@H]2C(=O)N3CCC[C@H]3C(=O)N2[C@H]1c1ccc(O)cc1,1.47 (inactive),0.0811,0.89 (inactive),0.326 (inactive),-0.664 (inactive),0.253 (inactive),-0.549,0.544 (inactive),-1.28 (inactive),-0.0199
COCCOC(=O)N1C(=O)[C@@]2(c3cc(C#CCC(C(=O)OC)C(=O)OC)ccc31)[C@H](C(=O)N1CCN(c3ncccn3)CC1)[C@H]1C(=O)O[C@H](c3ccccc3)[C@H](c3ccccc3)N1[C@@H]2c1ccccc1OCCO,-0.646 (inactive),0.312,3.14 (inactive),1.55 (inactive),0.391 (inactive),0.533 (inactive),0.0555,1.45 (inactive),0.851 (inactive),1.3
O=C1C[C@@](C(=O)NCCN2CCOCC2)(c2ccc([N+](=O)[O-])cc2)[C@@H](c2ccc(CO)cc2I)N1CC12CC3CC(CC(C3)C1)C2,-0.942 (inactive),0.344,18.9 (active),10.2 (active),0.797 (inactive),1.28 (inactive),0.238,-8.18 (active),-1.75 (inactive),1.58
COC(=O)[C@@]1(Cc2ccc(OC)cc2)[C@H]2c3cc(C(=O)N(C)C)n(CCc4ccccn4)c3C[C@H]2CN1C(=O)c1ccccc1,-1.83 (inactive),1.64,3.81 (inactive),1.77 (inactive),1.01 (inactive),1.58 (inactive),-0.334,0.63 (inactive),-0.925 (inactive),-1.04
COC(=O)[C@@]1(Cc2ccc(F)cc2)[C@H]2c3cc(C(=O)N4CCCC4)n(Cc4ccc(S(C)(=O)=O)cc4)c3C[C@H]2CN1C(=O)c1ccccc1,-1.75 (inactive),1.24,2.29 (inactive),0.675 (inactive),0.775 (inactive),0.643 (inactive),-0.339,0.949 (inactive),-0.138 (inactive),-0.744
CC(C)N1C(=O)C[C@@](C(=O)NCC(F)(F)F)(c2ccc([N+](=O)[O-])cc2)[C@H]1c1ccc(CO)cc1,1.09 (inactive),-0.101,0.642 (inactive),-0.558 (inactive),0.533 (inactive),-1.68 (inactive),2.47,0.271 (inactive),0.465 (inactive),-0.127
C=CCN1C(=O)[C@@]2(Cc3ccccc31)N=C(c1ccc(OCCCO)cc1)O[C@H]2c1ccccc1,0.613 (inactive),0.481,14.6 (active),3.47 (inactive),3.29 (inactive),1.35 (inactive),0.104,-2.01 (inactive),-0.253 (inactive),-2.65
C=CCNC(=O)[C@H]1[C@@H]2C(=O)O[C@@H](c3ccccc3)[C@@H](c3ccccc3)N2[C@@H](c2ccccc2OCCO)[C@]12C(=O)Nc1ccc(C#CCC(C(=O)OC)C(=O)OC)cc12,0.0038 (inactive),0.924,5.08 (inactive),1.84 (inactive),-0.223 (inactive),0.909 (inactive),-0.318,1.62 (inactive),0.834 (inactive),1.5
C=C(CCCC)/C(=C/C[C@H](OC(C)=O)c1ccccc1OCCO)c1cc(C(=O)OC)ccc1OC,1.02 (inactive),-0.0046,15.1 (active),0.621 (inactive),2.54 (inactive),-1.43 (inactive),0.708,0.254 (inactive),0.101 (inactive),-1.92
CC(C)c1ccc(NN2C(C(O)c3ccc(B(O)O)cc3)C=CC3C(=O)N(c4ccccc4)C(=O)C32)cc1 (stereo not given),-1.04 (inactive),0.0595,1.93 (inactive),0.698 (inactive),0.421 (inactive),1.27 (inactive),-0.999,-1.02 (inactive),-2.31 (inactive),-4.18
CC[C@@H]1C=C(C(=O)O)[C@H](c2ccc(Br)cc2)N1S(=O)(=O)c1ccc(C)cc1,-0.467 (inactive),-0.0989,0.471 (inactive),1.06 (inactive),-0.187 (inactive),0.658 (inactive),-0.283,0.451 (inactive),-0.117 (inactive),0.379
COc1cc2c(cc1OC)CN(C(=O)[C@@H]1[C@H]3C(=O)O[C@H](c4ccccc4)[C@H](c4ccccc4)N3[C@H](c3ccccc3OCCO)[C@@]13C(=O)Nc1ccc(C#CCCO)cc13)CC2,0.761 (inactive),0.751,2.28 (inactive),1.05 (inactive),0.85 (inactive),0.565 (inactive),0.212,1.29 (inactive),1.15 (inactive),0.301
